# PubChem BioAssay AID1159580 (chemical genetic matrix, 2015)
# Hit rate of the full screen: of about 5,500 compounds, about 2,000 (36%) were called active. Inconclusive results (about 18%) are left out. The list shows a part of the results. A number with no mark means an inactive call. Rule as the data show it: active = normalized growth mostly below about 0.91 (no sharp cut-off); inconclusive = no clear call, values can overlap the other calls; inactive = mostly above about 0.92.
# Experiment: chemical genetic growth profiling, strain panel (AID 1159580);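 also: tested at 20 µM; growth read once vehicle control cultures reached saturation at 30 °C; 1 = growth at the plate median or of vehicle wells; lower values mean less growth of the strain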
# Settings: S. cerevisiae deletion strains, growth OD
compound,measurement,setting,value
CC1(C)CC[C@]2(C(=O)O)CC[C@]3(C)C(=CCC4[C@@]5(C)CC[C@H](O)[C@@](C)(CO)C5CC[C@]43C)C2C1 (some centres not stated),normalized growth,"locus YJL187C, strain SWE1 (second series), active compounds read low",1.02
same,normalized growth,"locus YJL187C, strain SWE1, active compounds read low",1.04
same,normalized growth,"locus YJR043C, strain POL32, active compounds read low",1.03
same,normalized growth,"locus YJR066W, strain TOR1, active compounds read low",0.977
same,normalized growth,"locus YKL085W, strain MDH1 (second series), active compounds read low",1.16 [resistant] (active)
same,normalized growth,"locus YKL085W, strain MDH1, active compounds read low",1.16 [resistant] (active)
same,normalized growth,"locus YKL160W, strain elf1, active compounds read low",1.02
same,normalized growth,"locus YKL190W, strain CNB1, active compounds read low",1.02
same,normalized growth,"locus YKR001C, strain vps1, active compounds read low",0.996
same,normalized growth,"locus YKR026C, strain gcn3, active compounds read low",1.03
same,normalized growth,"locus YKR091W, strain srl3, active compounds read low",1.03
same,normalized growth,"locus YLL001W, strain dnm1, active compounds read low",1.02
same,normalized growth,"locus YLL026W, active compounds read low",1.02
same,normalized growth,"locus YLL041C, strain sdh2, active compounds read low",1.12 [resistant] (active)
same,normalized growth,"locus YLR027C, strain aat2, active compounds read low",1.02
same,normalized growth,"locus YLR039C, strain RIC1, active compounds read low",1.04
same,normalized growth,"locus YLR058C, strain SHM2, active compounds read low",1.01
same,normalized growth,"locus YLR102C, strain apc9, active compounds read low",0.991
same,normalized growth,"locus YLR113W, strain HOG1, active compounds read low",0.929
same,normalized growth,"locus YLR221C, strain rsa3, active compounds read low",1.02
same,normalized growth,"locus YLR258W, strain gsy2, active compounds read low",1.02
same,normalized growth,"locus YLR262C, strain YPT6 (second series), active compounds read low",1.03
same,normalized growth,"locus YLR262C, strain YPT6, active compounds read low",1.09
same,normalized growth,"locus YLR268W, strain sec22, active compounds read low",1.01
same,normalized growth,"locus YLR320W, strain mms22, active compounds read low",1.03
same,normalized growth,"locus YLR330W, strain CHS5, active compounds read low",0.994
same,normalized growth,"locus YLR342W, strain FKS1 (second series), active compounds read low",1.05
same,normalized growth,"locus YLR342W, strain FKS1, active compounds read low",1.03
same,normalized growth,"locus YLR357W, strain rsc2, active compounds read low",1.01
same,normalized growth,"locus YLR370C, strain arc18, active compounds read low",1.02
same,normalized growth,"locus YLR371W, strain rom2, active compounds read low",0.958
same,normalized growth,"locus YLR384C, strain iki3, active compounds read low",1.01
same,normalized growth,"locus YLR418C, strain cdc73, active compounds read low",1.02
same,normalized growth,"locus YML016C, strain PPZ1, active compounds read low",1.01
same,normalized growth,"locus YML032C, strain rad52, active compounds read low",0.998
same,normalized growth,"locus YML120C, strain ndi1, active compounds read low",1.02
same,normalized growth,"locus YML124C, strain tub3, active compounds read low",0.996
same,normalized growth,"locus YMR058W, strain fet3, active compounds read low",1.03
same,normalized growth,"locus YMR078C, strain ctf18, active compounds read low",0.991
same,normalized growth,"locus YMR125W, strain sto1, active compounds read low",1.03
same,normalized growth,"locus YMR129W, active compounds read low",1.02
same,normalized growth,"locus YMR205C, strain PFK2, active compounds read low",1.03
same,normalized growth,"locus YMR223W, strain ubp8, active compounds read low",1
same,normalized growth,"locus YMR231W, strain pep5, active compounds read low",1.01
same,normalized growth,"locus YMR307W, strain GAS1, active compounds read low",0.931
same,normalized growth,"locus YNL067W, strain RPL9B, active compounds read low",1.04
same,normalized growth,"locus YNL071W, strain lat1, active compounds read low",1.02
same,normalized growth,"locus YNL128W, strain TEP1, active compounds read low",0.996
same,normalized growth,"locus YNL183C, strain NPR1, active compounds read low",0.878
same,normalized growth,"locus YNL209W, strain ssb2, active compounds read low",1.01
same,normalized growth,"locus YNL233W, strain BNI4, active compounds read low",1.03
same,normalized growth,"locus YNL248C, strain rpa49, active compounds read low",1.02
same,normalized growth,"locus YNL250W, strain rad50, active compounds read low",0.991
same,normalized growth,"locus YNL271C, strain bni1, active compounds read low",0.983
same,normalized growth,"locus YNL298W, strain CLA4, active compounds read low",0.992
same,normalized growth,"locus YNL307C, strain MCK1, active compounds read low",1.01
same,normalized growth,"locus YNL322C, strain KRE1 (second series), active compounds read low",1.02
same,normalized growth,"locus YNR049C, strain mso1, active compounds read low",1.02
same,normalized growth,"locus YNR052C, strain pop2, active compounds read low",0.997
same,normalized growth,"locus YOL012C, strain htz1",0.926
same,normalized growth,"locus YOL147C, strain pex11, active compounds read low",1
same,normalized growth,"locus YOR001W, strain rrp6, active compounds read low",1.01
same,normalized growth,"locus YOR061W, strain CKA2, active compounds read low",0.998
same,normalized growth,"locus YOR069W, strain VPS5, active compounds read low",1.01
same,normalized growth,"locus YOR070C, strain gyp1, active compounds read low",1
same,normalized growth,"locus YOR080W, strain dia2, active compounds read low",1.03
same,normalized growth,"locus YOR083W, strain WHI5, active compounds read low",1.02
same,normalized growth,"locus YOR106W, strain vam3, active compounds read low",1.04
same,normalized growth,"locus YOR136W, strain idh2, active compounds read low",0.999
same,normalized growth,"locus YOR144C, strain elg1, active compounds read low",1
same,normalized growth,"locus YOR184W, strain ser1, active compounds read low",1.01
same,normalized growth,"locus YOR231W, strain MKK1, active compounds read low",1.02
same,normalized growth,"locus YOR265W, strain rbl2, active compounds read low",1.01
same,normalized growth,"locus YOR270C, strain vph1, active compounds read low",1.05
same,normalized growth,"locus YOR290C, strain snf2, active compounds read low",1.03
same,normalized growth,"locus YOR316C, strain cot1, active compounds read low",0.989
same,normalized growth,"locus YPL051W, strain arl3, active compounds read low",1.01
same,normalized growth,"locus YPL078C, strain atp4, active compounds read low",1.02
same,normalized growth,"locus YPL106C, strain sse1, active compounds read low",1.04
same,normalized growth,"locus YPL240C, strain hsp82, active compounds read low",1.02
same,normalized growth,"locus YPL241C, strain CIN2, active compounds read low",0.999
same,normalized growth,"locus YPL256C, strain CLN2, active compounds read low",1.01
same,normalized growth,"locus YPR119W, strain clb2, active compounds read low",0.999
same,normalized growth,"locus YPR141C, strain kar3, active compounds read low",0.986
same,normalized growth,"locus YPR163C, strain tif3, active compounds read low",1
same,normalized growth,"locus YPR167C, strain met16, active compounds read low",0.996
same,normalized growth,"strain wtn01, active compounds read low",0.997
